Results: PubChem BioAssay (Tox21)
Values joined by “and” are separate entries in the source; they are usually repeats but may differ in a detail not shown here. Equal values may be shown once. Records with an inconclusive call do not appear. Entries that show only a call come without a potency. Where a structure was tested more than once in an assay, its records may differ in their call. Active and inactive are the calls of the source. Unless noted, calls follow the shape of the dose curve; as a rule, active = well fitted curve in the direction sought with a large enough effect in the repeat runs; inconclusive = weak or mixed curves; inactive = no such curve, though single readings can be large; an effect the other way counts as inactive or inconclusive.

Assays:
[1] = biological target: Progesterone receptor (Homo sapiens) (UniProt P06401); assay: qHTS assay to identify small molecule agonists of the progesterone receptor (PR) signaling pathway (AID 1346784; calls by dose curve; also: nearly all actives have a fitted effect of over 30% in size); conditions: PR-UAS-bla HEK293T, beta-lactamase FRET ratio, 16 h; series mostly up to 92.4 µM
In short: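 Using charcoal-stripped serum (2%) to limit endogenous steroids, PR-UAS-bla HEK 293T cells received compounds for 16 hr at 37C after 6 hr plating; beta-lactamase FRET fluorescence was recorded following 2 hr substrate loading at room temperature.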

[2] = biological target: Progesterone receptor (Homo sapiens) (UniProt P06401); assay: qHTS assay to identify small molecule antagonists of the progesterone receptor (PR) signaling pathway (AID 1346795; active = well fitted inhibition curve with a large enough effect in the signal ratio in the repeat runs, not every such curve was filed as active; the % refers to the signal ratio); conditions: PR-UAS-bla HEK293T, beta-lactamase FRET ratio, 16 h; series mostly up to 92.4 µM
In short: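 Inhibition of R5020-induced (1 nM final) beta-lactamase reporter signal in PR-UAS-bla HEK293T cells was scored by FRET fluorescence after overnight (16 hr) compound treatment.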

[3] = qHTS assay to identify small molecule antagonists of the progesterone receptor (PR) signaling pathway - cell viability counter screen (AID 1346798); conditions: PR-UAS-bla HEK293T viability, CellTiter-Glo luminescence, 16 h; series mostly up to 92.4 µM; also: nearly all actives have a fitted effect of over 50% in size; also: potency is read from the fitted curve at half-maximal effect
In short: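 ATP content as viability readout: CellTiter-Glo luminescence, 30 min room temperature, in PR-UAS-bla HEK293T cells after 16 hr compound/R5020 treatment at 37C and 5% CO2.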

[4] = qHTS assay to identify small molecule agonists of the progesterone receptor (PR) signaling pathway - cell viability counter screen (AID 1346799; calls by dose curve; also: nearly all actives have a fitted effect of over 45% in size; also: potency is read from the fitted curve at half-maximal effect); conditions: PR-UAS-bla HEK293T viability, CellTiter-Glo luminescence, 16 h; series mostly up to 92.4 µM
In short: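 Cytotoxicity in PR-bla HEK293T cells: 16 h compound, 37C; CellTiter-Glo added post-FRET read; luminescence after 30 min RT.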

[5] = qHTS assay to identify small molecule antagonists of the TGF-beta/Smad signaling pathway - cell viability counter screen (AID 1346824); conditions: SBE-bla HEK293T viability, CellTiter-Glo luminescence; series mostly up to 76.8 µM; also: nearly all actives have a fitted effect of over 50% in size; also: potency is read from the fitted curve at half-maximal effect
In short: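 Cytotoxicity counter-screen run in the same wells as the beta-lactamase Smad reporter read: CellTiter-Glo luminescence after 30 min at room temperature. HEK 293T SBE-bla cells had 5 hr compound exposure at 37 C with TGF-beta1 (0.25 ng/mL stock).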

[6] = qHTS assay to identify small molecule agonists of the TGF-beta/Smad signaling pathway - cell viability counter screen (AID 1346829); conditions: SBE-bla HEK293T viability, CellTiter-Glo luminescence, 5 h; series mostly up to 76.8 µM; also: nearly all actives have a fitted effect of over 45% in size; also: potency is read from the fitted curve at half-maximal effect
In short: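 In parallel with the Smad reporter read, viability of HEK 293T cells stably carrying SBE-bla is quantified by ATP luminescence following 5 hr compound treatment.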

[7] = biological target: Thyrotropin-releasing hormone receptor (Homo sapiens) (UniProt P34981); assay: qHTS assay to identify small molecule antagonists of the thyrotropin-releasing hormone receptor (TRHR) signaling pathway (AID 1346877; active = well fitted inhibition curve with a large enough effect in the repeat runs, not every such curve was filed as active; also: potency is read from the fitted curve at half-maximal effect); conditions: TRHR-HEK293, TRH-induced calcium fluorescence, antagonist mode; series mostly up to 51.3 µM
In short: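 Following an 18 h incubation at 37 °C and a 2 h calcium dye load, TRHR-HEK293 cells were exposed to compound (5 min, room temperature) and challenged with TRH, 1 nM final.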

[8] = biological target: Thyrotropin-releasing hormone receptor (Homo sapiens) (UniProt P34981); assay: qHTS assay to identify small molecule agonists of the thyrotropin-releasing hormone receptor (TRHR) signaling pathway (AID 1346891; calls by dose curve;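 also: HEK293 cells expressing TRHR with calcium dye readout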); conditions: TRHR-HEK293 calcium fluorescence, agonist mode; series mostly up to 57.6 µM
In short: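 In 1536-format, 1500 TRHR-Hek293 cells per well grew 18 h, took up calcium dye for 2 h at 37 °C, received compound, and were read kinetically; 15-point titrations, triplicates.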

[9] = Human pregnane X receptor (PXR) small molecule agonists, qHTS cell viability counter screen (AID 1346977); conditions: PXR-Luc HepG2 viability, CellTiter-Fluor, 24 h; series mostly up to 92.4 µM; also: nearly all actives have a fitted effect of over 50% in size; also: potency is read from the fitted curve at half-maximal effect
In short: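 Readout is CellTiter-Fluor fluorescence from PXR-Luc HepG2 cells. Plated cells rested 5hr, then were treated with compounds for 24hr at 37C and 5% CO2, with reagent present during the last hour.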

[10] = Caspase-3/7 induction in HepG2 cells by small molecules, qHTS assay (AID 1346978); conditions: HepG2 caspase-3/7 activation, Caspase-Glo luminescence, 17 h; series mostly up to 92.4 µM; also: nearly all actives have a fitted effect of over 15% in size; also: potency is read from the fitted curve at half-maximal effect
In short: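 Caspase-3/7 induction was measured by Caspase-Glo 3/7 luminescence (30 min, room temperature) after a 17 hr compound exposure of wild-type HepG2 cells seeded at 2,000 per well and pre-incubated 5 hr.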

[11] = Caspase-3/7 induction in CHO-K1 cells by small molecules, qHTS cell viability counter screen (AID 1346979); conditions: CellTiter-Fluor fluorescence, 17 h; series mostly up to 92.4 µM; also: nearly all actives have a fitted effect of over 35% in size; also: potency is read from the fitted curve at half-maximal effect
In short: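 To flag cytotoxic compounds, treated CHO-K1 wild-type cells were given CellTiter-Fluor at 16hr and read fluorescently after 1hr at 37C; the caspase-3/7 luminescence was measured in these same wells.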

[12] = Caspase-3/7 induction in CHO-K1 cells by small molecules, qHTS assay (AID 1346980); conditions: CHO-K1 caspase-3/7 induction, Caspase-Glo luminescence, 17 h; series mostly up to 92.4 µM; also: nearly all actives have a fitted effect of over 15% in size; also: potency is read from the fitted curve at half-maximal effect
In short: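 Luminescent Caspase-Glo 3/7 read (30min, room temperature) quantified apoptosis induction. Cells were wild-type CHO-K1, treated with compound for 17hr at 37 C and 5% CO2.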

[13] = Caspase-3/7 induction in HepG2 cells by small molecules, qHTS cell viability counter screen (AID 1346981); conditions: CellTiter-Fluor fluorescence, 17 h; series mostly up to 92.4 µM; also: nearly all actives have a fitted effect of over 30% in size; also: potency is read from the fitted curve at half-maximal effect
In short: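 Viability determined by CellTiter-Fluor fluorescence in HepG2 wells also used for the luminescent Caspase-Glo 3/7 read. Compounds were present for 16 hr at 37 C, 5% CO2 before reagent addition.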

[14] = biological target: Nuclear receptor subfamily 1 group I member 2 (Homo sapiens) (UniProt O75469); assay: Human pregnane X receptor (PXR) small molecule agonists, qHTS assay (AID 1346982); conditions: PXR-Luc HepG2, CYP3A4 luciferase reporter, 24 h; series mostly up to 92.4 µM; also: nearly all actives have a fitted effect of over 35% in size; also: potency is read from the fitted curve at half-maximal effect
In short: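 Compound-induced hPXR transactivation of a CYP3A4 luciferase reporter was scored in HepG2 PXR-Luc cells over 24 hr at 37 C, 5% CO2, by luminescence.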

[15] = biological target: Cytochrome P450 2D6 (Homo sapiens) (UniProt P10635); assay: Cytochrome P450 Family 2 Subfamily D Member 6 (CYP2D6) small molecule antagonists: luciferase reporter qHTS assay (AID 1671196); conditions: P450-Glo CYP2D6 enzyme assay, luciferin luminescence, 1 h; series mostly up to 115 µM; also: nearly all actives have a fitted effect of over 50% in size; also: potency is read from the fitted curve at half-maximal effect
In short: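 Each well received CYP2D6 with its proluciferin substrate and chemical, sat 10 min, then got NADPH regeneration solution for 1 h at room temperature. Luminescence in RLU served as the activity measure.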

[16] = qHTS assay to identify small molecule agonists of the estrogen receptor alpha (ER-alpha) signaling pathway in the presence of an antagonist - cell viability counter screen (AID 1259386); conditions: VM7Luc4E2 viability, CellTiter-Fluor fluorescence, 22 h; series mostly up to 92.4 µM;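 also: cells exposed to compounds for 22 h at 37 °C before the viability read; nearly all actives have a fitted effect of over 30% in size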
In short: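 Viability counter screen using VM7Luc4E2 (full-length ER-alpha, four ERE-luciferase). The cells were treated with compounds alongside ICI-182,780 10.0nM for 22hr, and live-cell protease fluorescence was quantified with CellTiter-Fluor.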

[17] = qHTS assay to identify small molecule agonists of the TGF-beta/Smad signaling pathway (AID 1346859; active = well fitted activation curve with a large enough effect in the signal ratio in the repeat runs, not every such curve was filed as active; the % refers to the signal ratio); conditions: SBE-bla HEK293T, TGF-beta/Smad beta-lactamase reporter, 5 h; series mostly up to 76.8 µM
In short: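 Stable Smad binding element-beta-lactamase HEK 293T cells; 5 hr compound exposure at 37 C under 5% CO2; 2 hr room-temperature substrate step; fluorescence excited at 405 nm, collected at 460 nm and 530 nm.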

[18] = biological target: Nuclear receptor subfamily 1 group I member 2 (Rattus norvegicus) (UniProt Q9R1A7); assay: Rat pregnane X receptor (rPXR) activation by small molecules, qHTS assay (AID 1346983); conditions: rPXR luciferase reporter cells, One-Glo luminescence, 24 h; stronger effect = higher value; also: nearly all actives have a fitted effect of over 20% in size
In short: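 Luminescent readout (One-Glo luciferase, 30 min room temperature) followed 24 hr compound treatment at 37 C of rPXR cells plated 2,000 per well and preincubated 5hr; qHTS format with compounds delivered in DMSO.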

[19] = biological target: Nuclear receptor subfamily 1 group I member 2 (Homo sapiens) (UniProt O75469); assay: Human pregnane X receptor (PXR) activation by small molecules, qHTS assay (AID 1346985); conditions: DPX-2 HepG2 CYP3A4-luciferase, 24 h; series mostly up to 38.3 µM; also: nearly all actives have a fitted effect of over 40% in size
In short: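 DPX-2 cells (HepG2 co-transfected with a PXR response element and a CYP3A4-promoter luciferase construct) were seeded at 2,000 per well, rested 5 hr at 37C, then exposed to DMSO-dissolved compounds for 24 hr. Activation was read as luciferase luminescence.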

[20] = biological target: Cytochrome P450 2C19 (Homo sapiens) (UniProt P33261); assay: Cytochrome P450 Family 2 Subfamily C Member 19 (CYP2C19) small molecule antagonists: luciferase reporter qHTS assay (AID 1671197); conditions: P450-Glo CYP2C19 enzyme, luciferin luminescence, 1 h; series mostly up to 115 µM; also: nearly all actives have a fitted effect of over 65% in size; also: potency is read from the fitted curve at half-maximal effect
In short: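 Compounds were tested on CYP2C19 activity via proluciferin conversion to luciferin. The 37C, 1 h reaction followed NADPH addition; detection reagent stopped it.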

Sequence of Cytochrome P450 2C19 (Homo sapiens) (P33261 whole entry, looked up): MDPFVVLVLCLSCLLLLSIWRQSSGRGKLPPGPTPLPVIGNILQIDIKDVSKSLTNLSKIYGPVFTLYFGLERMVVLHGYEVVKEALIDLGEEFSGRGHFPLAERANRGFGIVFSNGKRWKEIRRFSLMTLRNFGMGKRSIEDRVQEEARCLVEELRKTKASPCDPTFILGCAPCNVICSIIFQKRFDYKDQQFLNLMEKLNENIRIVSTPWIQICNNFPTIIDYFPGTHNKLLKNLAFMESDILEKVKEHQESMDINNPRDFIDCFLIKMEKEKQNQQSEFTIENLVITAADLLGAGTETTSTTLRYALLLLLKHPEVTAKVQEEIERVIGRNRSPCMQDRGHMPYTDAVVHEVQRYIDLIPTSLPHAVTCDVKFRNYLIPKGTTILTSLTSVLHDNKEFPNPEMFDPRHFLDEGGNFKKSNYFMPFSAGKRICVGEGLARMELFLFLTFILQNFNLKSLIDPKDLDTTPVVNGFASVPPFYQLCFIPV
Sequence of Progesterone receptor (Homo sapiens) (P06401 whole entry, looked up): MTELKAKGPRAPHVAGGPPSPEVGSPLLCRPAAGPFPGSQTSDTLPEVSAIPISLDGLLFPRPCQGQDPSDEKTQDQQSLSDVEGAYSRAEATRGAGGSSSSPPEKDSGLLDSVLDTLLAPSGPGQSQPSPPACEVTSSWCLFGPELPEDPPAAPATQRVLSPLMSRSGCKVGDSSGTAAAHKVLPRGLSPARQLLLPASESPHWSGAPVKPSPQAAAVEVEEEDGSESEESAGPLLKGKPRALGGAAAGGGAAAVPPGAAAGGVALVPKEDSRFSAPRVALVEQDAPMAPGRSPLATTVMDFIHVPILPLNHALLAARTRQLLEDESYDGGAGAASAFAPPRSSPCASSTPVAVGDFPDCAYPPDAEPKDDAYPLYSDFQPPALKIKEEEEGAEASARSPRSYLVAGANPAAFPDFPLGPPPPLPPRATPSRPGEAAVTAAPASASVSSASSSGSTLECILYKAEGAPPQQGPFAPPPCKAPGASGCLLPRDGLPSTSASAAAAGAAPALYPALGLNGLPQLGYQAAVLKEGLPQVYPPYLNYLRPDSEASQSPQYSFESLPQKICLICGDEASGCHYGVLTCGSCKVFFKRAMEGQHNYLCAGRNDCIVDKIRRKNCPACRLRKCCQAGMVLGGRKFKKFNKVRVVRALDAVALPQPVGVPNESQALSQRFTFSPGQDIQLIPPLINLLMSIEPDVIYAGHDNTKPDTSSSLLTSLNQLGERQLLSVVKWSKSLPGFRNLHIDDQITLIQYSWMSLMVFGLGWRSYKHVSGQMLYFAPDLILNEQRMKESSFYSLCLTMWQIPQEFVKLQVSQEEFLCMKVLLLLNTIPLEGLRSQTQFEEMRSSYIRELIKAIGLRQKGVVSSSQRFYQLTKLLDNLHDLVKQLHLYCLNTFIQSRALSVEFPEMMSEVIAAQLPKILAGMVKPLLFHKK
Sequence of Cytochrome P450 2D6 (Homo sapiens) (P10635 whole entry, looked up): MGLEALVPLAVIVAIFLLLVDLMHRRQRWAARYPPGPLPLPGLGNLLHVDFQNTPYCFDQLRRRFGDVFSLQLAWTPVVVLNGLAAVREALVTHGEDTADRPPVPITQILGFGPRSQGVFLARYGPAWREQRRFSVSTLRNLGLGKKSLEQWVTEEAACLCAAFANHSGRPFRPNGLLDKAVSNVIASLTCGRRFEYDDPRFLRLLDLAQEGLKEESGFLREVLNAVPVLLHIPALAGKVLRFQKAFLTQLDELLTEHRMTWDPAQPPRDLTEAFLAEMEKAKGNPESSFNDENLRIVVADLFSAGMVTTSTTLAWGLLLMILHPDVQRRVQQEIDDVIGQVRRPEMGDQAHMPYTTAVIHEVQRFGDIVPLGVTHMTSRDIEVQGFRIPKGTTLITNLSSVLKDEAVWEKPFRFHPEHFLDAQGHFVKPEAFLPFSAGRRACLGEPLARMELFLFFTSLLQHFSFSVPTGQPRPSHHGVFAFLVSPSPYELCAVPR
Sequence of Nuclear receptor subfamily 1 group I member 2 (Homo sapiens) (O75469 whole entry, looked up): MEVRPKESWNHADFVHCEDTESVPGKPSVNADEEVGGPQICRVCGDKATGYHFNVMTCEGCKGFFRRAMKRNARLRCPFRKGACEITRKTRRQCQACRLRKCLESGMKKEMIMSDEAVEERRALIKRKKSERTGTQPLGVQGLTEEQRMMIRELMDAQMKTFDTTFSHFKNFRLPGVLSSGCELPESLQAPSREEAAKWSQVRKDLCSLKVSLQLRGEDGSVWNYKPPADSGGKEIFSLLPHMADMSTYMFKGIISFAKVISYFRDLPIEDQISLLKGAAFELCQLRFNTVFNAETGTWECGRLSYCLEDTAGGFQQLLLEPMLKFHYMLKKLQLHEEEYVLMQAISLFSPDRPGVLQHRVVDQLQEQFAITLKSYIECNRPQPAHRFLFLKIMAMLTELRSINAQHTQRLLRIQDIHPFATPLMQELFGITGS
Sequence of Thyrotropin-releasing hormone receptor (Homo sapiens) (P34981 whole entry, looked up): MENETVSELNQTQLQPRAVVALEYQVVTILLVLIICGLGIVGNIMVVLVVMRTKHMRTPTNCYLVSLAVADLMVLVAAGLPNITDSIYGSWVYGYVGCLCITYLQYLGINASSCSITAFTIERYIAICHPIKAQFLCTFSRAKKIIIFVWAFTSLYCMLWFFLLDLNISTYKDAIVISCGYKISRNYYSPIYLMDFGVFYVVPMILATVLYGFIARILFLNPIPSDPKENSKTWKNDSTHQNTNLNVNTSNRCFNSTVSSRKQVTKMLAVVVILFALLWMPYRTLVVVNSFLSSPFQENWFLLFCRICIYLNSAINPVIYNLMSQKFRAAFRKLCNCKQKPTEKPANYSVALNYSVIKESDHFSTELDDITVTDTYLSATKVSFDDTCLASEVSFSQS
Sequence of Nuclear receptor subfamily 1 group I member 2 (Rattus norvegicus) (Q9R1A7 whole entry, looked up): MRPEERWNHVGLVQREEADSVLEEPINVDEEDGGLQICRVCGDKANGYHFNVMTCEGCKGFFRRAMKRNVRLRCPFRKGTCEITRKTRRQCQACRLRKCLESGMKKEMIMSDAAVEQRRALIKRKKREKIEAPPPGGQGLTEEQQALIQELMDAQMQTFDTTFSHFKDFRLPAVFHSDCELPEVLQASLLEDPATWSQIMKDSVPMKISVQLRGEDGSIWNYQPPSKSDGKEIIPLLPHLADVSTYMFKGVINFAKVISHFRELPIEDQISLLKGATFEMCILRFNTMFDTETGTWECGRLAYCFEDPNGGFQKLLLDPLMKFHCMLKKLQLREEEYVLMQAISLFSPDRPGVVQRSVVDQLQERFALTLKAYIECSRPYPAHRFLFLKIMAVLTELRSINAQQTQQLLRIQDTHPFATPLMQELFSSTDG

| SMILES | Potency [1] | Potency [2] | Potency [3] | Potency [4] | Potency [5] | Potency [6] | Potency [7] | Potency [8] | Potency [9] | Potency [10] | Potency [11] | Potency [12] | Potency [13] | Potency [14] | Potency [15] | Potency [16] | outcome [17] | max activation [18] | Potency [19] | Potency [20] |
| --- | --- | --- | --- | --- | --- | --- | --- | --- | --- | --- | --- | --- | --- | --- | --- | --- | --- | --- | --- | --- |
| CNC1(C)C2CCC(C2)C1(C)C (centres undefined) | inactive | inactive | inactive | inactive | inactive | inactive | inactive | inactive | inactive | inactive | inactive | inactive | inactive | inactive | inactive | – | – | – | – | – |
| CCC(C)(Oc1ccc(C2(c3ccc(OC(C)(CC)C(=O)O)cc3)CCCCC2)cc1)C(=O)O (centres undefined) | – | inactive | – | inactive | inactive | inactive | – | – | inactive | inactive | inactive | inactive | inactive | inactive | inactive | inactive | inactive | -0.804% (inactive) | inactive | – |
| C=C(C)C(=O)O | – | – | – | inactive | inactive | inactive | inactive | inactive | inactive | inactive | inactive | inactive | inactive | inactive | inactive | inactive | inactive | – | – | – |
| CNCCC(Oc1ccc(C(F)(F)F)cc1)c1ccccc1 (centres undefined) | – | – | 60.3 µM (active) and 29.8 µM (active) | 30.2 µM (active) and 13.3 µM (active) | inactive | inactive | inactive | inactive | 24 µM (active) and 26.6 µM (active) | 26.9 µM (active) | 67.7 µM (active) and 29.8 µM (active) | – | 60.3 µM (active) | – | – | inactive | – | – | – | – |
| CCc1ccc(C(c2ccc(CC)cc2)C(Cl)Cl)cc1 | – | – | – | inactive | inactive | inactive | inactive | inactive | inactive | inactive | inactive | inactive | inactive | 31.1 µM (active) and 24.3 µM (active) | inactive | inactive | inactive | – | – | 6.43 µM (active) and 3.56 µM (active) |
| CC(=O)CC(=O)Nc1ccc2[nH]c(=O)[nH]c2c1 | – | inactive | – | inactive | inactive | inactive | inactive | inactive | inactive | inactive | inactive | inactive | – | inactive | inactive | inactive | inactive | – | – | inactive |
| CN1C(=O)c2ccc([N+](=O)[O-])cc2C1=O | – | – | inactive | inactive | inactive | inactive | inactive | inactive | inactive | inactive | inactive | – | inactive | – | – | inactive | inactive | – | – | – |
| CN(C)c1ccc(C(=C2C=CC(=[N+](C)C)C=C2)c2ccccc2)cc1 | inactive | – | 8.63 µM (active) and 6.68 µM (active) and 7.5 µM (active) | 9.69 µM (active) and 7.5 µM (active) and 8.41 µM (active) | 8.49 µM (active) [middle of 4 runs] | 8.49 µM (active) [middle of 4 runs] | 26.9 µM (active) and inactive | inactive | 2.37 µM (active) [middle of 4 runs] | 4.33 µM (active) and 5.31 µM (active) and 5.96 µM (active) | 596 nM (active) [middle of 4 runs] | 5.96 µM (active) and 3.35 µM (active) | 19.3 µM (active) and 13.3 µM (active) and 23.7 µM (active) | 1.72 µM (active) and 2.11 µM (active) and 1.33 µM (active) | 7.97 µM (active) and 13.8 µM (active) and 15.5 µM (active) | – | – | 11.8% (inactive) | inactive | – |
| O=C(Nc1ccccc1SSc1ccccc1NC(=O)c1ccccc1)c1ccccc1 | – | – | inactive | – | inactive | inactive | inactive | inactive | inactive | inactive | 24.5 µM (active) and 27.3 µM (active) | – | – | 48.8 µM (active) and 30.6 µM (active) | inactive | inactive | inactive | – | – | – |
| Cc1cc(Cc2cc(C)cc(C(C)(C)C)c2O)c(O)c(C(C)(C)C)c1 | – | – | 43.5 µM (active) and 48.6 µM (active) | 27.4 µM (active) | 49.2 µM (active) and 54.9 µM (active) | 43.9 µM (active) and 54.9 µM (active) | inactive | inactive | 39.8 µM (active) and 61.1 µM (active) | 61.4 µM (active) | 27.4 µM (active) and 54.5 µM (active) | 27.4 µM (active) and 61.1 µM (active) | 61.4 µM (active) and 61.1 µM (active) | 24.5 µM (active) and 386 nM (active) | inactive | – | – | – | – | 5.05 µM (active) and 5.03 µM (active) |
